Pf growth 96h – Primary qHTS for delayed death inhibitors of the malarial parasite plastid, 96 hour incubation; 320,000 tested, 6.9% active; P. falciparum luciferase reporter growth, 96 h; Potency, µM (top dose mostly 28.7 µM), without a hit: top-dose activity change, negative = inhibition, actives largely listed as inhibitors; note: % is set by controls: 0 for no effect and ±100 for the full control effect
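Erythrocytes infected with luciferase-expressing P. falciparum were dispensed at 2% hematocrit and 0.05% parasitemia (final), then incubated with compounds 96 hours at 37 C in 5% CO2. Luminescence after detection reagent addition reported growth.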
Pf growth 48h – Primary qHTS for delayed death inhibitors of the malarial parasite plastid, 48 hour incubation; 310,000 tested, 5.9% active; P. falciparum luciferase growth in erythrocytes, 48 h; Potency, µM (doses to about 28.7 µM), inactives show at the highest dose activity change, negative = inhibition, most hits filed as inhibitors; note: % is set by controls: 0 for no effect and ±100 for the full control effect
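Parasite viability was followed by luminescence of a genomically integrated firefly luciferase. Cultures held 0.1% parasitemia at 2% hematocrit (final), incubated under 5% CO2 at 37 C.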
AmpC detergent – qHTS Inhibitors of AmpC Beta-Lactamase (assay with detergent). AmpC hydrolysis of nitrocefin, absorbance 480 nm, 0.01% Triton. P00811. 370,000 tested, 0.041% active. AID 485294, 2010. Potency, µM (top dose mostly 114 µM), without a hit: top-dose activity change, negative = inhibition, most hits filed as inhibitors;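 note: 0% = no-compound wells and -100% = no-enzyme wells; nearly all actives have a fitted effect of over 25% in size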
Target sequence (P00811 whole entry, looked up): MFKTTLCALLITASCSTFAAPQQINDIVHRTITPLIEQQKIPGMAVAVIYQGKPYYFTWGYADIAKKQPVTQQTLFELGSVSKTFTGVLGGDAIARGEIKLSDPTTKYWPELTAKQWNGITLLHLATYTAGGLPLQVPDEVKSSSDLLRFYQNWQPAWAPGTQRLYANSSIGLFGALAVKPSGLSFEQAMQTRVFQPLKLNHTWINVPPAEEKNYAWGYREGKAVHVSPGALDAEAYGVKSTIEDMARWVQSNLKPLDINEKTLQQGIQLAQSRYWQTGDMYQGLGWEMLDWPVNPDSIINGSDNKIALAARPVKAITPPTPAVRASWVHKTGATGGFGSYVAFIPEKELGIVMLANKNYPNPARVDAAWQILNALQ
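20 mM phosphate pH 7.0 + 0.01% (detergent screen) or 0.0001% Triton X-100; 5.3 nM AmpC reagent; cpd preinc 15 min RT; nitrocefin (800 uM stock) to start; A480 q20 s × 4 min; Activity was normalised to no-enzyme and no-compound control wells.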
SARS PLP yeast – qHTS of Yeast-based Assay for SARS-CoV PLP; 330,000 tested, 0.19% active; S. cerevisiae expressing SARS-CoV PLpro, growth rescue; Potency, µM (top dose mostly 32.9 µM), inactives show top-dose activity, positive = growth rescue, actives largely listed as activators; calls by dose curve; note: 0% is about no effect; nearly all actives have a fitted effect of over 55% in size
Sm TGR inh – qHTS Assay for the Inhibitors of Schistosoma Mansoni Peroxiredoxins; 360,000 tested, 3% active; AID 485364, 2010; Potency, µM (titrated, usually from 114 µM), for the others: top-dose activity change, negative = inhibition, actives largely listed as inhibitors; purified TGR, DTNB reduction, TNB absorbance 405 nm; Schistosoma mansoni thioredoxin glutathione reductase (TGR), Q962Y6; note: % is set by controls: 0 for no effect and ±100 for the full control effect; nearly all actives have a fitted effect of over 60% in size
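First, TGR (20 nM dispensed) and NADPH were mixed with compound. Second, a 15 min room-temperature incubation followed. Third, further NADPH and then DTNB were added to start the reaction. Finally, TNB absorbance was monitored kinetically.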
AmpC no deterg – qHTS Inhibitors of AmpC Beta-Lactamase (assay without detergent) | Potency, µM (titrated, usually from 57.1 µM), for the others: at the highest dose activity change, negative = inhibition, most hits filed as inhibitors | AmpC nitrocefin hydrolysis, absorbance 480 nm, 0.0001% Triton | 330,000 tested, 0.52% active | P00811;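 note: plate controls were no compound for no effect and no enzyme for full effect; nearly all actives have a fitted effect of over 20% in size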
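20 mM phosphate pH 7.0 + 0.01% (detergent screen) or 0.0001% Triton X-100; 5.3 nM AmpC reagent; cpd preinc 15 min RT; nitrocefin (800 uM stock) to start; A480 q20 s × 4 min; Activity was normalised to no-enzyme and no-compound control wells.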
An asterisk follows results filed as active; u = inconclusive; x = no result shown. In the library only some 12% were active in any assay of this set; here they are far more common. Unless noted, calls come from the whole dose curve; as a rule, active = well fitted curve in the direction sought with a large enough effect; inconclusive = small, poorly fitted or top-dose-only effect, or another doubt; inactive = no such curve, though single readings can be large; an effect the other way counts as inactive or inconclusive. Potency is the fitted concentration of half-maximal effect.

SMILES	Pf growth 96h	Pf growth 48h	AmpC detergent	SARS PLP yeast	Sm TGR inh	AmpC no deterg
COc1ccc(Cc2nnc(NC(=O)c3ccc(OC)c(OC)c3)s2)cc1OC	21%	-10%	6%	1%	0%	101%
CC(=O)Nc1ccc(NS(=O)(=O)c2ccc(CN3C(=O)c4cccnc4C3=O)cc2)cc1	-7%	-35%	-10%	4%	0%	-10%
CN1CCN(Cc2cc(COCc3ccccc3)c3cccnc3c2O)CC1	2.3µM*	2.1µM*	u	4%	25µM*	36%
CSc1nnc(SCC(=O)Nc2ccc3[nH]c(=O)[nH]c3c2)s1	-22%	-13%	-2%	-4%	-21%	-8%
CCOC(=O)c1cccc(NC(=O)c2cc(S(=O)(=O)N3CCCC3)cn2C)c1	x	x	4%	x	4%	x
O=C(CCN1C(=O)/C(=C/c2ccccc2)SC1=S)N[C@@H](CO)Cc1ccccc1	13µM*	1%	-6%	-5%	7%	44%
Cc1ccc(OCC(=O)NCc2ccco2)cc1C	62%	13%	u	-9%	35µM*	-15%
O=C(NCCCCC(NC(=O)c1ccc([N+](=O)[O-])cc1)C(=O)O)c1ccc([N+](=O)[O-])cc1 (configuration not stated)	1%	x	0%	13%	-18%	-8%
O=c1[nH]c2ccc(NC(=S)Nc3ccccc3Cl)cc2[nH]1	5%	x	-4%	17%	50µM*	-26%
COc1ccc(C(C)=O)cc1CSc1nc(Nc2ccc(F)c(F)c2)c2ccccc2n1	x	x	9%	x	1%	x
Cc1cccc(N2CCN(C(=O)c3ccc4c(c3)NC(=O)C(CSCc3ccc(F)cc3)N4)CC2C)c1 (configuration not stated)	-35%	u	u	5%	-15%	-16%
CN(C)c1ncc(C(=O)NCc2ccccc2Cl)cn1	x	x	8%	x	-2%	x
CCCOC(C(=O)OC1CCN(C)CC1)(c1ccccc1)c1ccccc1	12µM*	12µM*	x	x	x	x
COc1cccc(CC(NC(C)=O)C(=O)NC2CCN(S(=O)(=O)c3cccc4ccccc34)CC2)c1 (configuration not stated)	12µM*	x	-9%	0%	-16%	180%
CCOC(=O)C1CCN(C(=O)C2CCC(=O)N(CC3CCCCC3)C2)CC1 (configuration not stated)	u	-3%	-5%	-1%	-24%	42%
O=C(O)c1cccc(N2C(=O)/C(=C/c3ccc([N+](=O)[O-])cc3)C=C2c2ccccc2)c1	u	-66%	-10%	1%	25µM*	-26%
COC(=O)C(NC(C)=O)(Nc1sc2c(c1C(N)=O)CCCC2)C(F)(F)F (configuration not stated)	-28%	x	u	-5%	u	-16%
Cc1ccccc1NC(=O)Nc1nnc(N2CCCCCC2)s1	x	x	17%	x	3%	x
O=[N+]([O-])c1cccc(-c2ccc(/C=N/NC(=S)NCc3ccco3)o2)c1	0%	u	-4%	3%	-27%	8.9µM*
Cc1cc2c3c([nH]c2cc1S(=O)(=O)N1CCC2(CC1)OCCO2)CC(C)(C)CC3=O	u	8.3µM*	-5%	2%	-9%	36%
Cn1c(COc2ccc(Cl)cc2)nnc1SCc1ncc(-c2ccccc2)o1	u	u	3%	-4%	22µM*	106%
O=C(CCNc1ccc(F)cc1)c1ccco1	u	5%	5%	-11%	4µM*	-11%
CCOC(=O)c1c(NC(=O)c2c(-c3ccccc3)noc2C)sc(C)c1-c1ccccc1	6.6µM*	x	-1%	6%	-25%	-9%
COc1ccc(OC)c(Nc2nc(-c3sc(NC(=O)c4ccccc4)nc3C)cs2)c1	-22%	u	2%	2%	1%	-21%

Screening data from PubChem BioAssay.
